# M1 ag: human M1 muscarinic receptor agonists, primary screen, Fluo-8 calcium fluorescence, CHO-K1 cells, HTS. Muscarinic acetylcholine receptor M1 (Homo sapiens), P11229. CHO-K1 hM1, agonist mode; 0% DMSO, 100% acetylcholine EC100. activation, % at 3 µM. 360,000 compounds, 0.33% hits. AID 588814, 2011;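 active = activation above the run's mean compound activation plus 3 SD, cut at about 16% in these data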;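 note: peak over basal fluorescence ratio within a 140 s kinetic read after compound addition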
# Target sequence (P11229 whole entry, looked up): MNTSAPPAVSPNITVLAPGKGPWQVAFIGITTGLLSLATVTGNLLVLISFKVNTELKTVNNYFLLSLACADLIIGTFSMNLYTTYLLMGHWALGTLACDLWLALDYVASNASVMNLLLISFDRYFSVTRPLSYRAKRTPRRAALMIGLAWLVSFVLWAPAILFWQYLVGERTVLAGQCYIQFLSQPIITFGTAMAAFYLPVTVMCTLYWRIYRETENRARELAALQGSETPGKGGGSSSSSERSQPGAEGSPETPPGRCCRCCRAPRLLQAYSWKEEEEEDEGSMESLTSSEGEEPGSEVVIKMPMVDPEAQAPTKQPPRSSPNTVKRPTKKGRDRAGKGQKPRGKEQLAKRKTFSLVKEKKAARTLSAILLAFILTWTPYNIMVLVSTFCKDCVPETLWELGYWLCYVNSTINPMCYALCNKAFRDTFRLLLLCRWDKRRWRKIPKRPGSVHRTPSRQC
# M1 antag: human M1 muscarinic receptor antagonists, primary screen, CHO-K1 cells, Fluo-8 calcium fluorescence, 1536-well; Muscarinic acetylcholine receptor M1 (Homo sapiens), P11229; 360,000 compounds, 1.3% hits; AID 588852, 2011; inhibition, % at 3 µM; CHO-K1 hM1, ACh EC80 antagonist;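 active = percent inhibition above its own plate's cutoff, namely the mean of that plate's compound wells plus 3 SD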;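 note: peak over basal fluorescence ratio during 140 s after agonist addition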
# M1 ag parental: counter-screen for M1 agonists: effect in parental CHO-K1 cells; 360,000 compounds, 0.48% hits; activation, % at 3 µM; Fluo-8 calcium fluorescence; scaled to maximal ATP response, vehicle zero; in the data active = activation above about 15%;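 note: untransfected CHO-K1 host cells lacking M1 receptor as counterscreen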
# CHO-K1 Ca antag: M1 antagonist counterscreen hit in parental CHO-K1 cells; inhibition, % at 3 µM; 360,000 compounds, 0.6% hits; ATP-induced calcium, Fluo-8 fluorescence; AID 602250;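 active = inhibition above a per-plate cutoff, the plate's mean sample inhibition plus 3 SD, cut at about 24% in these data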
# M1 PAM parental: nonselective calcium activators in parental CHO-K1 cells, primary screen, counter-screen for M1 PAM project, cell-based, Fluo-8 calcium fluorescence, full deck, 1536-well. ATP EC20; 0% at ATP EC20, 100% at ATP max. activation, % at 3 µM. 360,000 compounds, 0.02% hits;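 active = activation above the run cutoff, the mean activation of all test compounds plus 3 SD, cut at about 40% in these data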;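 note: peak over basal fluorescence ratio in a 140 s read after ATP addition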
# M1 PAM: human M1 muscarinic receptor positive allosteric modulators, primary screen, CHO-K1 cells, Fluo-8 calcium fluorescence, 1536-well. CHO-K1 hM1, ACh EC20; 0% = ACh EC20, 100% = maximal ACh. Muscarinic acetylcholine receptor M1 (Homo sapiens), P11229. AID 588819, 2011. activation, % at 3 µM. 360,000 compounds, 0.088% hits; in the data active = activation above about 19%, passing the limit was not always enough
# Hits are given with their value; n = inactive. Compounds with a hit are over-represented: about 2.3% of the library has one in this group of screens.
SMILES,M1 ag,M1 antag,M1 ag parental,CHO-K1 Ca antag,M1 PAM parental,M1 PAM
O=C(CCNC(=O)c1ccco1)NCCN1C(=O)S/C(=C\c2ccc(F)cc2)C1=O,n,n,n,n,n,n
COc1cccc(NC(=O)CN(C)C(=O)CSc2nc(C)cc(C)n2)c1,n,n,n,n,n,n
Cc1ccc(-n2c(C(C)C)nc3oc4ccccc4c(=O)c3c2=O)cc1,n,n,n,n,n,n
CCOC(=O)/C=C1\SCC(=O)N1CC(=O)NC(C)C,n,n,n,n,n,n
Cc1c(C(=O)NCc2ccc3c(c2)OCO3)oc2ccc(S(=O)(=O)N3CCCC3)cc12,n,n,n,n,n,n
COc1ccc(NC(=O)Nc2ccc3c(c2)OCO3)c(C)c1,n,n,n,n,n,n
Clc1ccc(CCNc2ncnc3nc[nH]c23)cc1,n,30,n,30,n,n
CCOC(=O)CSc1nnc2cc(C)c3ccccc3n12,n,n,n,n,n,19
CCN1CCN(S(=O)(=O)c2cc(OC)ccc2OC)CC1,n,n,n,n,n,n
CC(Cc1ccccc1)NC(=O)CSc1nc2nc3c(cc2c(=O)n1-c1ccccc1)COC(C)(C)C3 (stereo not given),16.2,n,n,n,n,n
CCC(Oc1ccc(C)cc1)C(=O)Nc1ccc(S(=O)(=O)Nc2nccs2)cc1 (stereo not given),19.3,n,n,n,n,n
CCc1ccc(NC(=O)c2cnc(SC)nc2C)cc1,n,n,n,n,n,n
C[C@H](CO)N1C[C@H](C)[C@@H](CN(C)Cc2ccc(Oc3ccccc3)cc2)Oc2c(NC(=O)c3ccncc3)cccc2C1=O,n,n,n,n,46.0,n
Nc1ncnc(Oc2ccccc2F)c1[N+](=O)[O-],n,n,n,n,n,n
CN1CCC(=O)N([C@H](CSc2ccc(Br)cc2)c2ccccc2)CC1,n,55,n,n,n,n
CCOC(=O)CSc1ccc2nnc(-c3cccnc3)n2n1,n,n,n,n,n,n
CC(C)(C)c1ccc(OCC(=O)Nc2ccncc2)cc1,n,n,n,n,n,n
Nc1c(C(=O)NCc2ccccc2)nnn1Cc1ccccc1,n,n,n,n,n,n
O=C(CC[C@H]1O[C@@H](n2ccc(=O)[nH]c2=O)[C@H](O)[C@@H]1O)N[C@H](Cc1ccccc1)C(=O)NCc1cccs1,n,n,n,n,n,n
Cc1cccc[n+]1CC(=O)N1c2ccccc2Sc2ccccc21,n,99,n,n,n,n
COc1ccc(Nc2nc(N)nc(CN3CCC(Cc4ccccc4)CC3)n2)cc1,n,33,n,n,n,n
CCOc1ccc(Br)cc1/C(C)=N\NC1=NCCN1,n,63,n,n,n,n
COc1ccc2[nH]c(=O)c(CN(Cc3cccs3)S(=O)(=O)c3cccc4nsnc34)cc2c1,n,31.5,n,n,n,n
CC1=C(C(=O)OCCC(C)C)C(c2ccc3c(c2)OCO3)NC(=O)N1 (stereo not given),n,n,n,n,n,n
CCCc1cc(N2CCCC(C(=O)NCc3ccc4c(c3)OCO4)C2)n2ncnc2n1 (stereo not given),n,n,n,n,n,28
SMILES,M1 ag,M1 antag,M1 ag parental,CHO-K1 Ca antag,M1 PAM parental,M1 PAM
CCOC(=O)C1=CCN(S(=O)(=O)c2cccc(Cl)c2)C1c1cccc(C)c1 (stereo not given),n,n,n,n,n,n
Clc1ccc2c(c1)C(N1CCNCC1)Cc1ccccc1S2 (stereo not given),n,87,n,n,n,n
COc1ccc(Br)cc1S(=O)(=O)N1CCCc2ccccc21,n,n,n,n,n,n
CC1Cn2c(nnc2-c2ccc(F)cc2)S1 (stereo not given),n,n,n,25.6,n,n
NC(=O)c1ccsc1NC(=O)COC(=O)CSc1ccc(Cl)cc1,n,n,n,23.8,n,n
COc1ccc2[nH]c3c(NCCC4=CCCCC4)ncnc3c2c1,n,n,15,n,n,n
COc1cc(C(=O)Nc2ccc(-n3cnnn3)c(C)c2)cc(OC)c1OC,n,n,n,24,n,n
COc1cccc(CN(C)C(=O)c2cccc(S(=O)(=O)N3CCN(c4ccccc4)CC3)c2)c1OC,n,n,n,n,n,n
O=C(O)c1ccc(N2CCCS2(=O)=O)cc1,n,n,n,n,n,n
C=CC[n+]1ccc(/C=C2\C=Cc3cc(C)ccc3N2CC)c2ccccc21,n,44,n,49,n,n
O=S1(=O)C[C@H](N2CC[C@@H](O)C2)[C@@H](COCc2ccccc2)N1,n,n,n,27,n,n
O=C(CCSC1=NCCCN1)c1ccc(F)cc1,n,n,n,n,n,n
O=C(CC1Sc2ccccc2NC1=O)NCc1ccc(Cl)cc1 (stereo not given),n,n,n,n,n,n
COC(=O)C1=NN(C(=O)c2cccc(Br)c2)C(O)(c2ccc(Cl)cc2)C1 (stereo not given),42,n,n,n,n,n
CC(=O)OC[C@@H]1CN(Cc2ccccc2)C[C@H](n2cnc3c(NCC(C)C)ncnc32)O1,n,n,n,n,n,n
CC1CCCCN1C(=O)COC(=O)c1ccc(=O)n(Cc2ccccc2)n1 (stereo not given),n,n,n,n,n,n
COc1ccc(-n2c(SCC(N)=O)nc3nc4c(cc3c2=O)COC(C)(C)C4)cc1,n,n,n,n,n,n
O=C(CNS(=O)(=O)c1c(Cl)cccc1Cl)OCC(=O)N1CCN(c2ccccc2)CC1,n,n,n,26,n,n
C/C(=N/OC(=O)c1c(-c2ccccc2Cl)noc1C)c1cnccn1,n,74,n,n,n,n
Cc1c(CN2CCCCC2)c(O)n(CCCO)c(=O)c1C#N,n,36,n,n,n,n
COc1ccc(C2C(C(=O)N3CCCC3)c3cc(OC)c(OC)cc3C(=O)N2C)cc1 (stereo not given),n,n,n,26,n,n
CCn1nc([N+](=O)[O-])c2c(-c3nc4ccccc4o3)c(N)n(CCCOC)c2c1=O,n,n,n,n,n,n
O=C(N/N=C/c1ccccc1OCC(=O)N1CCCC1)C(=O)Nc1ccccc1F,n,n,n,n,n,n

# Screening data as filed in PubChem BioAssay.
